According to PubChem BioAssay (Tox21):
Results filed as inconclusive are left out. Calls of active or inactive are those of the source. Unless noted, calls follow the shape of the dose curve; as a rule, active = well fitted curve in the direction sought with a large enough effect in the repeat runs; inconclusive = weak or mixed curves; inactive = no such curve, though single readings can be large; an effect the other way counts as inactive or inconclusive.

Assays:
[1] = A CellTox Green Cytotoxicity Assay to monitor cytotoxicity in HEK293 cells - 16 hour (AID 1224888); also: nearly all actives have a fitted effect of over 35% in size
How it was run: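 HEK293 cells, 600/well, were preincubated 5 hours and then exposed to compounds at 37 C for up to 40 hours. A cell-impermeant cyanine dye staining dead-cell DNA was read by fluorescence at 0, 8, 16, 24, 32 and 40 h time points.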

[2] = qHTS RealTime-Glo MT Cell Viability Assay in HepG2 cells - 0 hour (AID 1224889); also: nearly all actives have a fitted effect of over 50% in size
How it was run: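 Real-time, nonlytic viability: 600 HepG2 cells/well mixed with NanoLuc enzyme plus prosubstrate; 5 h settle, compound (DMSO) added by pintool; luminescence monitored over 40 h at 37 C.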

[3] = qHTS assay to identify small molecule antagonists of the estrogen receptor alpha (ER-alpha) signaling pathway using the BG1 cell line in the presence of 0.1 nM 17-beta-estradiol - cell viability counter screen (AID 1259241); also: nearly all actives have a fitted effect of over 40% in size
How it was run: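 Measures cytotoxicity alongside the ER-alpha antagonist readout: VM7Luc4E2 cells, charcoal-stripped serum, 0.1 nM 17beta-estradiol final, 22 hr compound incubation at 37C, CellTiter-Fluor fluorescence.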

[4] = qHTS assay to identify small molecule antagonists of the androgen receptor (AR) signaling pathway using the MDA cell line in the presence of 0.5 nM R1881 - cell viability counter screen (AID 1259242); also: nearly all actives have a fitted effect of over 45% in size
How it was run: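 MDA-kb2 cells (MMTV-luciferase, AR/GR responsive) were treated with compounds plus 0.5 nM R1881 (final) for 16 hr at 37C, 0% CO2. Viability was then read in the same wells as live-cell protease fluorescence (CellTiter-Fluor, 30 min).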

[5] = biological target: Estrogen receptor (Homo sapiens) (UniProt P03372); assay: qHTS assay to identify small molecule antagonists of the estrogen receptor alpha (ER-alpha) signaling pathway using the BG1 cell line in the presence of 0.1 nM 17-beta-estradiol (AID 1259244); also: nearly all actives have a fitted effect of over 50% in size
How it was run: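 VM7Luc4E2 cells (endogenous full-length ER-alpha, 4×ERE-luciferase), kept 5 days in phenol red-free, charcoal-stripped FBS medium; 4,000 cells/well. Compounds added with 0.1 nM (final) 17beta-estradiol, 22 hr at 37C; luminescence read with ONE-Glo after 30 min.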

[6] = qHTS assay to identify small molecule HDAC inhibitors (AID 1259364); also: top concentration of the series differs between compounds; nearly all actives have a fitted effect of over 45% in size
How it was run: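 Wild-type HCT-116 cells, plated overnight at 37 C, exposed to compounds 2 hr at 37 C; luminogenic HDAC-Glo substrate then added 30 min at room temperature. Luminescence reports relative endogenous class I/II HDAC activity.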

[7] = qHTS assay to identify small molecule HDAC inhibitors - cell viability counter screen (AID 1259365); also: series mostly up to about 92 µM; nearly all actives have a fitted effect of over 50% in size
How it was run: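 Following a 2hr exposure of overnight-plated wild-type HCT-116 cells to DMSO-delivered compounds, CellTiter-Glo was added and luminescence recorded after 30min at room temperature.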

[8] = qHTS assay to identify small molecule agonists of the sonic hedgehog signaling (Shh) pathway - cell viability counter screen (AID 1259366); also: nearly all actives have a fitted effect of over 50% in size
How it was run: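 After a 4hr attachment at 37C, NIH/3T3 cells bearing an integrated Gli1-driven luciferase reporter were dosed with compounds. Treatment lasted 24hr, with the final hour including CellTiter-Fluor for a fluorescence viability measurement.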

[9] = qHTS assay to identify small molecule antagonists of the sonic hedgehog signaling (Shh) pathway - cell viability counter screen (AID 1259367); also: nearly all actives have a fitted effect of over 55% in size
How it was run: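 Seed 3T3 Gli1-Luc cells at 2,000 per well; incubate 4 hr; add compound in DMSO, then conditioned medium; incubate at 37C with 5% CO2; add CellTiter-Fluor after 23 hr; read fluorescence 1 hr later.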

[10] = qHTS assay to identify small molecule agonists of the sonic hedgehog signaling (Shh) pathway (AID 1259368; calls by dose curve;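 also: NIH/3T3-derived 3T3Gli1-Luc cells carrying a stable Gli1-driven firefly luciferase reporter; series mostly up to about 92 µM; nearly all actives have a fitted effect of over 15% in size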)
How it was run: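 NIH/3T3-derived 3T3Gli1-Luc cells with stably integrated Gli1-driven firefly luciferase, 2,000 cells/well, compounds added after 4 hr. Incubated 24 hr at 37C, 5% CO2; luminescence read after 30 min with luciferase reagent at room temperature.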

[11] = qHTS assay to identify small molecule antagonists of the sonic hedgehog signaling (Shh) pathway (AID 1259369; calls by dose curve; also: nearly all actives have a fitted effect of over 45% in size)
How it was run: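 NIH/3T3-derived Gli1-Luc reporter cells plated 4 h, dosed with compound, then stimulated with conditioned medium for 24 h at 37 C. Firefly luciferase luminescence read after 30 min with detection reagent at room temperature.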

[12] = biological target: Estrogen receptor beta (Homo sapiens) (UniProt Q92731); assay: qHTS assay to identify small molecule agonists of the estrogen receptor beta (ER-beta) signaling pathway (AID 1259377; active = well fitted activation curve with a large enough effect in the signal ratio in the repeat runs, not every such curve was filed as active; the % refers to the signal ratio)
How it was run: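 In HEK293T cells bearing a UAS-beta-lactamase reporter under ER-beta control, DMSO-delivered compounds were incubated for 16 hr at 37C. Activity was detected as fluorescence 2 hours after LiveBLAzer B/G FRET substrate addition.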

[13] = biological target: Estrogen receptor beta (Homo sapiens) (UniProt Q92731); assay: qHTS assay to identify small molecule antagonists of the estrogen receptor beta (ER-beta) signaling pathway (AID 1259378; active = well fitted inhibition curve with a large enough effect in the signal ratio in the repeat runs, not every such curve was filed as active; the % refers to the signal ratio)
How it was run: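 ER-beta-UAS-bla HEK293T cells in 2% charcoal-stripped FBS medium treated with compound plus 1nM final 17-beta-estradiol for 16 hr at 37C. Beta-lactamase reporter read by FRET substrate fluorescence after 2 hours at room temperature.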

[14] = qHTS assay to identify small molecule agonists of the androgen receptor (AR) signaling pathway in the presence of an antagonist - cell viability counter screen (AID 1259379);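 also: MDA-kb2 human breast cancer cells carrying an MMTV luciferase reporter; series mostly up to about 92 µM; nearly all actives have a fitted effect of over 25% in size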
How it was run: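 MDA-kb2 cells (MMTV-luciferase, AR/GR), 3,000/well, 5 h attachment, then 3.0 µM nilutamide (final) and compounds at 15 concentrations. Viability by CellTiter-Fluor fluorescence after 16 h at 37 °C, 0% CO2, in the reporter wells.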

[15] = qHTS assay to identify small molecule agonists of the estrogen receptor beta (ER-beta) signaling pathway - cell viability counter screen (AID 1259380); also: nearly all actives have a fitted effect of over 30% in size
How it was run: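 ER-beta-UAS-bla HEK293T cells in medium with 2% charcoal-stripped FBS, pre-incubated 6 hr, then treated 16 hr at 37C. Cytotoxicity read in the same wells by CellTiter-Glo luminescence after 30 min at room temperature.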

[16] = qHTS assay to identify small molecule antagonists of the estrogen receptor beta (ER-beta) signaling pathway - cell viability counter screen (AID 1259382); also: series mostly up to about 92 µM; nearly all actives have a fitted effect of over 55% in size
How it was run: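 ER-beta-UAS-bla HEK293T cells in 2% charcoal-stripped FBS medium, treated with compound plus 1 nM 17-beta-estradiol for 16 h at 37C. Viability read by CellTiter-Glo luminescence after 30 min at room temperature in the same wells.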

[17] = biological target: Androgen receptor (Homo sapiens) (UniProt P10275); assay: qHTS assay to identify small molecule antagonists of the androgen receptor (AR) signaling pathway using the MDA cell line in the presence of 0.5 nM R1881 (AID 1259243); also: nearly all actives have a fitted effect of over 50% in size
How it was run: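 MDA-kb2 cells (MMTV-luciferase, responsive to AR and GR) at 3,000/well, rested 5 h at 37C, 0% CO2, then given compounds plus 0.5 nM R1881 (final) for 16 hr. Luciferase read with ONE-Glo after 30 min at room temperature.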

[18] = biological target: Androgen receptor (Homo sapiens) (UniProt P10275); assay: qHTS assay to identify small molecule agonists of the androgen receptor (AR) signaling pathway in the presence of an antagonist (AID 1259381; calls by dose curve; also: nearly all actives have a fitted effect of over 15% in size)
How it was run: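 MDA-kb2 cells carrying MMTV-luciferase (AR/GR responsive), 3,000 cells/well, co-treated with 3.0 uM nilutamide final. Compounds at 15 concentrations, 16 hr at 37C without CO2. Luciferase luminescence read after 30 min with ONE-Glo.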

[19] = A CellTox Green Cytotoxicity Assay to monitor cytotoxicity in HepG2 cells - 8 hour (AID 1224890); also: nearly all actives have a fitted effect of over 45% in size
How it was run: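 HepG2 cells, 600/well, preincubated 5 h with CellTox Green dye, then exposed to Tox21 compounds in DMSO at 37 C for up to 40 h. Dead-cell DNA fluorescence read at the indicated time point.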

[20] = qHTS assay to identify small molecule phospholipidosis (PLD) inducers (AID 1259344; active = well fitted curve in the direction sought with a large enough effect; an effect the other way counts as inactive or inconclusive)
How it was run: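 Quantitative HTS in HepG2: compound plus LipidTOX Red dye for 24 h, paraformaldehyde fixation with Hoechst 33342, widefield high-content imaging; amiodarone as positive and DMSO as negative control.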

Measured: Potency

Chain of Androgen receptor (Homo sapiens) (P10275 whole entry, looked up): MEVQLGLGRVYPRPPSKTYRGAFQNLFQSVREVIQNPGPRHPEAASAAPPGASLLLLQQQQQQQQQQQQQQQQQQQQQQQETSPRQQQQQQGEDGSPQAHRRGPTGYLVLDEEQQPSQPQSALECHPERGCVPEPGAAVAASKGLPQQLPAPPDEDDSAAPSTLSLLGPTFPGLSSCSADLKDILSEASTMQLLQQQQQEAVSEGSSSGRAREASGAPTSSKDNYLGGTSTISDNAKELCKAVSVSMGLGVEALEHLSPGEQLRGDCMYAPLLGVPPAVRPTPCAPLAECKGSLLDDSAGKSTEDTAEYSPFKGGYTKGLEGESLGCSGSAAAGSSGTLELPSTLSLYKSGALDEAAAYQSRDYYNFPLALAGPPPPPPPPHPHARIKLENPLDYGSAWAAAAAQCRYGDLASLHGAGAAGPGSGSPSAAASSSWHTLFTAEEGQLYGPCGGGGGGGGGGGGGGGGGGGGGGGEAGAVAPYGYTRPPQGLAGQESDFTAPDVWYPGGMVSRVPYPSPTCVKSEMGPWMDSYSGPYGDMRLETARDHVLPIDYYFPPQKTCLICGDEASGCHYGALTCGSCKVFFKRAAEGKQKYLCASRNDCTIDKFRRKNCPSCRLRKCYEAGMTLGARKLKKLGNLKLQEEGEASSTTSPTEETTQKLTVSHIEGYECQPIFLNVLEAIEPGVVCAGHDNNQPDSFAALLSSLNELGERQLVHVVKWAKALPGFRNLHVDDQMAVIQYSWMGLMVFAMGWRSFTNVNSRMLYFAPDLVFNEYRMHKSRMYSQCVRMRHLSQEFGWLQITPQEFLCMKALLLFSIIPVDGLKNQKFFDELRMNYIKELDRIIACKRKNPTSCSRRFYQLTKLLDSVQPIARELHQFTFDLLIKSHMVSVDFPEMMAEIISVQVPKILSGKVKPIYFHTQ
Chain of Estrogen receptor (Homo sapiens) (P03372 whole entry, looked up): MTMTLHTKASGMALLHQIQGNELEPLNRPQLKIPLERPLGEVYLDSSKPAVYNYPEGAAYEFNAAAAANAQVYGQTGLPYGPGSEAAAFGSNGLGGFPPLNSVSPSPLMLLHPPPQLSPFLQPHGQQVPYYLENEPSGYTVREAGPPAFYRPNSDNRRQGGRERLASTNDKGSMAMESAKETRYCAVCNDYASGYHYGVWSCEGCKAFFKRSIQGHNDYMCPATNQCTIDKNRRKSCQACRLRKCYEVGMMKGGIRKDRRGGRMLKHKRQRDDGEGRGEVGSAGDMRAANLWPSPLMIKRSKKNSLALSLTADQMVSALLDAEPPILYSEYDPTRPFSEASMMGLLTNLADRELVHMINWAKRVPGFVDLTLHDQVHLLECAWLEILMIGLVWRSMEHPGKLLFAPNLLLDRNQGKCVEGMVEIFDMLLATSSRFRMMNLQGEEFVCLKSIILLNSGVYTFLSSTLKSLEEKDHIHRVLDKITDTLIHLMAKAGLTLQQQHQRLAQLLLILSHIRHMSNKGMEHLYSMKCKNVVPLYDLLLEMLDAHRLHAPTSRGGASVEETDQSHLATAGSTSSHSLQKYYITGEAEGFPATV
Chain of Estrogen receptor beta (Homo sapiens) (Q92731 whole entry, looked up): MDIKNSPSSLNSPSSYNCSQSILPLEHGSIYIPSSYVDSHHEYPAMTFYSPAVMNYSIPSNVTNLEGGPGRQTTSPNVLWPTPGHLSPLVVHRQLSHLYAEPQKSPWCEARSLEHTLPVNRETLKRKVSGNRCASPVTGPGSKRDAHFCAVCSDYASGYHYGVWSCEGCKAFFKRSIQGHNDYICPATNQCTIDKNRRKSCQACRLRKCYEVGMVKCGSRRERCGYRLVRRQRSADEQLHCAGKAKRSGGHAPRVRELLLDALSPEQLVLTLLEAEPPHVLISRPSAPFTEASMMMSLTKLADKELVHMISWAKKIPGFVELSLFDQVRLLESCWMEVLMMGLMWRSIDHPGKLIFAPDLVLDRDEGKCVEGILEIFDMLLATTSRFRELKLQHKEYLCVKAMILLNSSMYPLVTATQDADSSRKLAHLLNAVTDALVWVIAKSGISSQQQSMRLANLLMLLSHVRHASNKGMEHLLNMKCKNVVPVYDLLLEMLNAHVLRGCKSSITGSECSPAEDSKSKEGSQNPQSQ

CCCCC(O)/C=C(C)/C=C/C=C/C(=O)N1CCCC1=O (centres undefined)
not listed: [17] | [18] | [19] | [20]
inactive: all other assays above

C=CCn1cc[n+](C)c1
not listed: [6] | [12] | [17] | [18] | [19] | [20]
inactive: all other assays above

CC1(C)C(=O)C(C)(C)C1=O
not listed: [5] | [6] | [10] | [12] | [13] | [19] | [20]
inactive: all other assays above

O=C[C@@H](O)[C@H](O)[C@H](O)CO
not listed: [5] | [16] | [19] | [20]
inactive: all other assays above

CCCCN1C(=O)c2ccccc2C1=O
not listed: [6] | [17] | [18] | [19] | [20]
inactive: all other assays above

CC(=O)c1c(C)cc(C(C)(C)C)cc1C
not listed: [5] | [17] | [18] | [19] | [20]
inactive: all other assays above

N#Cc1cc(NC(=O)C(=O)O)c(Cl)c(NC(=O)C(=O)O)c1
not listed: [2] | [11] | [12] | [13] | [15] | [20]
inactive: all other assays above

Cc1ccccc1C#N
not listed: [12] | [13] | [17] | [18] | [19] | [20]
inactive: all other assays above

N=C(N)N
not listed: [5] | [6] | [12] | [13] | [16] | [17] | [18] | [19]
inactive: all other assays above

Cc1cc(N)no1
not listed: [5] | [6] | [10] | [17] | [18] | [19] | [20]
inactive: all other assays above

O=S(=O)(O)CC(O)CCl (centres undefined)
not listed: [6] | [16] | [17] | [18] | [19] | [20]
inactive: all other assays above

CC(C)C(C)C
not listed: [5] | [17] | [18] | [19] | [20]
inactive: all other assays above

CCCCCCCC(=O)N(C)C
not listed: [17] | [18] | [19] | [20]
inactive: all other assays above

CCN1CCN(C(=O)N[C@@H](C(=O)N[C@@H]2C(=O)N3C(C(=O)O)=C(CSc4nnnn4C)CS[C@H]23)c2ccc(O)cc2)C(=O)C1=O
not listed: [16] | [17] | [18] | [19]
inactive: all other assays above

COc1cc(NS(=O)(=O)c2ccc(N)cc2)ncn1
not listed: [5] | [12] | [13] | [16] | [17] | [18] | [19]
inactive: all other assays above

CCN(CC)CC(=O)Oc1ccc(NC(C)=O)cc1
not listed: [2] | [5] | [6] | [20]
inactive: all other assays above

CCc1ncc(C)[nH]1
not listed: [2] | [5] | [20]
inactive: all other assays above
